High-throughput results: PubChem, National Center for Advancing Translational Sciences (NCATS)
HT1080-NT tox: kills 2HG-producing HT-1080-NT fibrosarcoma cells | HT-1080-NT fibrosarcoma viability, CellTiter-Glo ATP luminescence, 48 h | Potency, µM (highest dose often 46.1 µM), hits mostly cytotoxic | 360,000 compounds, 1.6% hits | AID 686970;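 further: NT is the 2HG producing partner of a matched IDH1 knockdown line; nearly all actives have a fitted effect of over 55% in size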
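Toxicity toward the 2HG-producing NT line was scored as %Activity, normalised to DMSO and no-cell wells, from CellTiter-Glo luminescence after 48 hours' treatment.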
IL-1B inflam inh: blocks inflammasome-driven IL-1 beta release. THP-1 LPS/ATP IL-1B secretion, AlphaLISA, 16 h; active compounds read low. activity change, % at 57.5 µM. 360,000 compounds, 4.7% hits. AID 743279; in the data active means activity change below about -50%; inconclusive means mostly about -30% to -49%
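THP-1 cells pretreated 1 hr with compounds (up to 57.5 uM final), then stimulated with LPS (250 ng/mL final) plus ATP (1.25 mM final); secreted IL-1B measured by AlphaLISA after 16 hr, decreased signal indicating inhibition.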
KB-V1 MDR tox: KB-V1 MDR subline cytotoxicity; KB-V1 MDR cells viability, CellTiter-Glo, 72 h; 400,000 compounds, 3.4% hits; Potency, µM (doses to about 46.1 µM), usual class: cytotoxic; further: nearly all actives have a fitted effect of over 60% in size
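Compound-treated KB-V1 multidrug-resistant cells, 72 h, 37 degrees C; viability by CellTiter-Glo. Fitted qHTS curves give the values.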
HT1080 IDH1KD tx: kills HT-1080 cells with IDH1 knockdown; AID 686971; Potency, µM (top dose mostly 46.1 µM), most hits filed as cytotoxic; HT-1080 IDH1 knockdown viability, ATP luminescence, 48 h; 360,000 compounds, 2% hits
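Assay cells: HT-1080 with IDH1 knockdown, 750 per well, RPMI/5% FBS. Exposure: 48 h at 37 °C following 2 h pre-incubation. Read: CellTiter-Glo luminescence; fitted concentration-response, curve class assigned.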
KB-3-1 cytotox: kills parental KB-3-1 adenocarcinoma cells | KB-3-1 viability, CellTiter-Glo ATP luminescence, 72 h | Potency, µM (top dose mostly 46.1 µM), hits mostly cytotoxic | 400,000 compounds, 1.4% hits; further: nearly all actives have a fitted effect of over 60% in size
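Luminescent ATP read-out (CellTiter-Glo) measures survival of drug-naive KB-3-1 cells after 72 h compound exposure at 37 °C. Titration series was screened from lowest to highest concentration, with DMSO vehicle plates as background controls.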
Numbers stand for hits; – = inactive; ? = inconclusive; · = not tested or not shown; [ ] = remark or other dose. Compounds with a hit are over-represented: about 8.8% of the library has one in this group of screens. Unless noted, the call rests on the fitted dose curve; in most records, active means well fitted curve in the direction sought with a large enough effect; inconclusive means small, poorly fitted or top-dose-only effect, or another doubt; inactive means no such curve, though single readings can be large; an effect the other way counts as inactive or inconclusive.

SMILES | HT1080-NT tox | IL-1B inflam inh | KB-V1 MDR tox | HT1080 IDH1KD tx | KB-3-1 cytotox
C=CCC(Nc1ccccc1)C12C=CC(O1)C(C(=O)OC)=C2C(=O)OC (stereo not drawn) | ? | -113 | ? | ? | 18µM
NS(=O)(=O)c1ccc(N/N=C/c2ccncc2)cc1 | – | – | ? | – | –
O=C(c1cccc(C(F)(F)F)c1)C1CCCN(Cc2cccn2-c2ccccn2)C1 (stereo not drawn) | ? | -91 | ? | ? | –
COc1ccc(CC(N)c2csc(NC(=O)Nc3ccc(F)cc3)n2)cc1 (stereo not drawn) | ? | -65.3 | – | ? | –
COc1ccc(C2=NN(C(C#N)c3ccc(OC)cc3)C(c3ccccc3)C2)cc1 (stereo not drawn) | – | – | 6.5µM | – | 23µM
Cc1[nH]c2ccccc2c1CN1CCN(c2ccccn2)CC1 | – | · | – | – | –
O=C(c1ccco1)N1CCN(c2ncnc3scc(-c4ccccc4)c23)CC1 | 7.3µM | – | – | 10µM | –
CCOC(=O)c1sc(N(Cc2ccccc2)C(=O)CCl)nc1C | ? | -101 | – | 18µM | –
S=C(NN=C1CCCCCC1)Nc1ccc(Cl)cc1 | ? | – | – | –[9.24 µM] | –
CC(CN1CCN(C)CC1)OC(=O)c1ccc(Cl)cc1 (stereo not drawn) | – | -83.7 | – | – | –
CCCCCCCCN1C(=O)[C@H](CC(=O)N2CCSCC2)C[C@@]2(C(=O)OCC)CCCC=C12 | ? | ? | 23.1µM | ? | ?
COc1ccc2c(C)cc(SCC(=O)Nc3ncc(Cl)cc3Cl)nc2c1 | – | – | 18.4µM | – | –
CC(C)Oc1ccc(CNC(=S)Nc2ccccc2)cc1Cl | – | – | – | – | –
CC(C)n1ncc2c(C(=O)Nc3cccc(C#N)c3)cc(C3CC3)nc21 | – | -57.6 | – | ? | ?
CCN(CC)CCN(C(=O)c1ccc(S(=O)(=O)N(C)C2CCCCC2)cc1)c1nc2c(C)cccc2s1 | – | – | ? | – | ?
O=C(O)CCCn1c(O)c(C=C2N=c3ccccc3=N2)sc1=S | – | – | – | – | –
CN(C)C(=O)c1ccc(NC(=O)c2cc(-c3ccco3)nc3ccccc23)cc1 | – | – | – | – | ?
Nc1nc2ccc(Cl)cc2cc1C(=O)NCc1ccc(Oc2ccccc2)cc1 | – | – | ? | ? | ?
CCCCOC(=O)c1ccc(NC(=O)c2ccoc2C)cc1 | – | – | 10µM | – | –
O=C(Nc1ccc2c(c1)CCC2)Nc1ccccc1Cl | – | -69 | ? | – | –
Cc1ccc(/C=C(\C#N)C(=O)N2CCCC2)c(C)c1 | – | -86.5 | – | ? | –
COc1ccc(Oc2c(Cl)cnn(-c3ccc(Cl)c(Cl)c3)c2=O)cc1 | 18µM | -113 | ? | ? | ?
COc1ccc(CNC(=O)CSc2nc(-c3ccccc3)cc(-c3cccs3)c2C#N)cc1 | – | – | – | – | –
COc1ccc(NS(=O)(=O)c2ccc(NC(=S)NC(=O)c3ccc(Br)cc3)cc2)nn1 | – | – | – | – | –
COCCn1c(-c2ccccc2)csc1=Nc1cccnc1 | – | – | ? | – | ?
SMILES | HT1080-NT tox | IL-1B inflam inh | KB-V1 MDR tox | HT1080 IDH1KD tx | KB-3-1 cytotox
COc1ccc(CCN2CC(C(=O)N3CCN(C(C)=O)CC3)CCC2=O)cc1 (stereo not drawn) | – | – | – | – | –
C/C(=N\Nc1cccc(C(F)(F)F)c1)c1ccc(O)cc1 | – | – | – | – | –
O=C(NCCc1ccc(O)cc1)c1[nH]c(C(F)(F)F)nc1-c1ccccc1 | – | – | – | – | –
COc1ccc2nc(C)cc(NCc3cccc(C(F)(F)F)c3)c2c1 | 23µM | -96 | ? | 16µM | –
CC(=O)c1c(C)oc2c1cc(NS(=O)(=O)c1ccc(Br)cc1)c1ccccc12 | · | · | ? | · | 5.2µM
NC1=NC(=Nc2cccc(S(=O)(=O)N3CCOCC3)c2)c2ccccc21 | – | -60 | – | – | –
COc1ccc(C(=O)Nc2ccc3oc(-c4cccnc4)nc3c2)cc1OC | – | ? | ? | – | –
NN=C1c2cc(S(=O)(=O)NCCO)ccc2-c2ccc(S(=O)(=O)NCCO)cc21 | · | · | – | · | ?
CCN1CCN(c2ccc(S(=O)(=O)N3CCCCC3)cc2NC(=O)/C=C/c2ccc(OC(F)F)cc2)CC1 | – | -84.0 | – | – | ?
CCOc1ccc(C2NC(=O)NC(C)=C2[N+](=O)[O-])cc1OC (stereo not drawn) | – | – | – | – | –
